“And” between values parts separate entries of the source, which are not always exact repeats. Identical values can stand only once. Inconclusive results are not listed. A call without a number means that no potency is given here. Some compounds were tested as several samples or in several runs, with calls that do not always agree. The source made the active and inactive calls. Calls come from the whole dose curve; as a rule, active = well fitted inhibition curve with a large enough effect in the signal ratio in the repeat runs (not every such curve was filed as active); inconclusive = weak or mixed curves; inactive = flat fitted curve, though single readings scatter; the % refers to the signal ratio.
Potency is the fitted concentration of half-maximal effect.

Sequence of Progesterone receptor (Homo sapiens) (P06401 whole entry, looked up): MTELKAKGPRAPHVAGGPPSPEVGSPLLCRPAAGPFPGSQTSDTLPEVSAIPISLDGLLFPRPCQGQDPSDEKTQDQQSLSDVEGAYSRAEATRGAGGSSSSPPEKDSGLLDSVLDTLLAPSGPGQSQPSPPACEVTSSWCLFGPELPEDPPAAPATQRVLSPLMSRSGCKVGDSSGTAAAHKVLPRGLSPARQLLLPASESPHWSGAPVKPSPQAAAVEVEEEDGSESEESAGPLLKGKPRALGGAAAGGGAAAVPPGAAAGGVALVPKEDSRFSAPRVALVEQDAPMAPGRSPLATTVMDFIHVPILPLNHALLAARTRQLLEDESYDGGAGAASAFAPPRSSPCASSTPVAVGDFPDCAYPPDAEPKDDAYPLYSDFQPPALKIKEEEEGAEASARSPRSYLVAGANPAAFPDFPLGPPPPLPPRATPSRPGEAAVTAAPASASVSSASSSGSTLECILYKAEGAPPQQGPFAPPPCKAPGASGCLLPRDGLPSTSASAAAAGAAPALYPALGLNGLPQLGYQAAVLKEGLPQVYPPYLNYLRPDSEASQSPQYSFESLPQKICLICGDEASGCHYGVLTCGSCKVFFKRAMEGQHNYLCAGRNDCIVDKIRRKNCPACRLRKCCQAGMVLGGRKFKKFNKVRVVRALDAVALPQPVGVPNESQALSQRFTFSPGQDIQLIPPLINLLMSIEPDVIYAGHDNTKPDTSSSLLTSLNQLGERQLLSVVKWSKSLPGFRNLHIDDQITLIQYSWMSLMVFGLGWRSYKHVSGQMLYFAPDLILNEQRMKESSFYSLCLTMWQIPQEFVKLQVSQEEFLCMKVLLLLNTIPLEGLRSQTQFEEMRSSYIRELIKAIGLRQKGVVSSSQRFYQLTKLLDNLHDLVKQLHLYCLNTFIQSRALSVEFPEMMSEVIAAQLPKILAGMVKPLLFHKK

This assay has as its target Progesterone receptor (Homo sapiens) (UniProt P06401). The experiment in a line: qHTS assay to identify small molecule antagonists of the progesterone receptor (PR) signaling pathway (AID 1346795). The conditions noted are these: PR-UAS-bla HEK293T, beta-lactamase FRET ratio, 16 h; series mostly up to 92.4 µM. The text has this: National Center for Advancing Translational Sciences [NCATS]
NIH Chemical Genomics Center [NCGC]
U.S. Environmental Protection Agency [EPA]
National Institutes of Environmental Health Sciences [NIEHS]
National Toxicology Program [NTP]
U.S. Food and Drug Administration [FDA]
Progesterone receptor (PR), a nuclear hormone receptor, plays an important role in development, metabolic homeostasis and reproduction. […] Endocrine disrupting chemicals (EDCs) and their interactions with steroid hormone receptors like PR causes disruption of normal endocrine function. To identify the compounds that inhibit PR signaling, a PR-UAS-bla GripTite cell line i.e. PR-UAS-bla HEK293T (Invitrogen, Carlsbad, CA, USA) containing a beta-lactamase reporter gene under the control of an Upstream Activator Sequence (UAS) was used to screen Tox21 10K compound library.
Tox21 Assay Protocol Summary:
PR-UAS-bla HEK293T cells were dispensed at 3,000 cells/4 uL of assay medium containing 2% charcoal stripped FBS per well into black wall/clear-bottom 1536-well plates using a Multidrop Combi (ThermoFisher Scientific, Waltham, MA) dispenser. After the assay plates were incubated at a 37C and 5% CO2 for 6 hr, 23 nL of compounds dissolved in DMSO, positive controls or DMSO only was transferred to the assay plate by a Pintool station (Kalypsys, San Diego, CA), followed by addition of 1 uL (1nM as final concentration) of Promegestone (R5020) in assay medium using a BioRAPTR FRD (Flying Reagent Dispenser, Aurora Discovery, San Diego, CA). The plates were incubated at 37C and 5% CO2 for 16 hr. Then 1 uL of LiveBLAzer B/G FRET substrate was added using a FRD. After the plates were incubated at room temperature for 2 hours, fluorescence intensity was measured by an Envision plate reader (PerkinElmer, Shelton, CT).
As for `CCN(CC)c1ccc(C(=O)c2ccccc2C(=O)O)c(O)c1`, the Potency entry was “inactive”.

For `CCCCCCCCC/C=C/CC1CC(=O)OC1=O` (stereo not given), the Potency entry was “inactive”.

As for `Oc1cccc2ccccc12`, the Potency was 28 µM (active) and 43.3 µM (active).

On to `O=[N+]([O-])c1ccc(/C=C/c2ccc([N+](=O)[O-])cc2S(=O)(=O)O)c(S(=O)(=O)O)c1`, for which the Potency result was “inactive”.

As for `Cc1ccc(N(C)C)cc1`, the Potency result is “inactive”.

Regarding `CCCCCC1=CCCC1=O`, the Potency entry was “inactive”.

As for `ON=C1CCCCC1`, the Potency entry is “inactive”.

Regarding `C=CCOC(=O)c1ccccc1C(=O)OCC=C`, the Potency entry was “inactive”.

In the case of `CC(=O)Nc1cccc(O)c1`, the Potency result is “inactive”.

Regarding `CCCCOC(=O)COc1ccc(Cl)cc1Cl`, the Potency result was “inactive”.

Turning to `O=C(OCCOCCOC(=O)c1ccccc1)c1ccccc1`, the Potency result was “inactive”.

As to `O=C(O)c1cc(O)c(O)c(O)c1`, the Potency result was “inactive”.

For `FC(F)(F)c1ccc(Cl)c(Cl)c1`, the Potency result is “inactive”.

In the case of `CCCCN(CCCC)CCCC`, the Potency entry is “inactive”.

As for `O=C(O)c1ccc2c(c1)C(=O)OC2=O`, the Potency entry was “inactive”.

As to `CC(O)COCC(C)O` (stereo not given), the Potency result was “inactive”.

`CN(C)CCCN`: the Potency result is “inactive”.

As to `CC1=CCC2CC1C2(C)C` (stereo not given), the Potency result is “inactive”.

As to `Cc1ccc(S(N)(=O)=O)cc1`, the Potency entry is “inactive”.

For the compound `CSCCC=O`, the Potency result was “inactive”.

`CCCCCCOCCO`: the Potency result is “inactive”.

Consider `CCCCCC/C(C=O)=C\c1ccccc1`, for which the Potency result was “inactive”.

Consider `CCC(O)OC(O)CC` (stereo not given), for which the Potency result is “inactive”.

Take `Nc1ccccc1[N+](=O)[O-]`: the Potency entry was “inactive”.

On to `CC1CCC(C(C)C)C(O)C1` (stereo not given), for which the Potency result was “inactive”.

On to `OC[C@H]1O[C@@](CO)(O[C@H]2O[C@H](CO)[C@@H](O)[C@H](O)[C@H]2O)[C@@H](O)[C@@H]1O`, for which the Potency result was “inactive”.

For `O=S(=O)(O)c1ccc2ccccc2c1`, the Potency entry was “inactive”.

Regarding `OCCOCCOCCO`, the Potency entry was “inactive”.

`COc1ccc(NC(C)=O)cc1N`: the Potency entry was “inactive”.

With `c1c[nH]cn1`, the Potency entry is “inactive”.

As for `Cc1cnc(C(=O)NCCc2ccc(S(=O)(=O)NC(=O)NC3CCCCC3)cc2)cn1`, the Potency result is “inactive”.

For `C#CCN(C)Cc1ccccc1`, the Potency entry was “inactive”.

As for `CCN(CC)CCCC(C)Nc1ccnc2cc(Cl)ccc12` (stereo not given), the activity change, negative = inhibition was 0.105% [at 8.39 µM] (inactive) and 2.39% [at 18.9 µM] (inactive).

As to `O=C(Oc1ccccc1)c1ccccc1`, the Potency result was “inactive”.

Regarding `O=C=NCCCCCCN=C=O`, the Potency entry was “inactive”.

Consider `CC(=O)CC(=O)Nc1ccccc1C`, for which the Potency result is “inactive”.

With `CC(=O)Nc1ccccc1`, the Potency result is “inactive”.

Consider `C=C(C)C(=O)O[C@H]1C[C@@H]2CC[C@@]1(C)C2(C)C`, for which the Potency is 2.71 µM (active) and inactive.

On to `O=c1[nH]nnc2ccccc12`, for which the Potency entry is “inactive”.

For the compound `CCCSc1ccc2nc(NC(=O)OC)[nH]c2c1`, the Potency was 4.86 µM (active).

Values taken from PubChem BioAssay (Tox21).
